Calls of active or inactive are those of the source. How the source made its calls: active means hit-call score of the fitted dose curve at least 0.9, where 1 is the maximum; inactive means score below 0.9.
What was measured:
[1] = Tanguay_ZF_120hpf_TCHR: Oregon State University Tanguay Lab 120 Hour Post-fertilization zebrafish Assay for Touch Responsive (AID 2284403)
Summary of the method: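 Dechorionated Tropical 5D wild-type zebrafish embryos, one per well from 6 hpf, were statically exposed to 120 hpf at 28 °C (0.64% DMSO). Touch response was scored present/absent at 120 hpf and not scored in dead larvae.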

[2] = Tanguay_ZF_120hpf_ANY: Oregon State University Tanguay Lab 120 Hour Post-fertilization zebrafish Assay for Any Mortality and Malformation (AID 2284404)
Summary of the method: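 Dechorionated Tropical 5D wild-type embryos, one per well from 6 hpf, static exposure in sealed, dark plates at 28C until 120 hpf, 0.64% DMSO final. Brightfield scoring of mortality and malformations as binary presence/absence, pooling 13 morphology endpoints.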

[3] = CCTE_Padilla_ZF_Score.Craniofacial: CCTE's 144 Hour Post-fertilization zebrafish Assay Score for Craniofacial Malformation, Padilla Lab (AID 2284405)
Summary of the method: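 Wild-type zebrafish embryos (with chorions), one per well in 10% Hanks', were dosed at 6–8 hpf in sealed plates and kept at 26C. They were rinsed at 5 dpf. At 6 dpf two blinded assessors scored craniofacial malformations by brightfield stereomicroscopy.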

[4] = CCTE_Padilla_ZF_Score.Edema: CCTE's 144 Hour Post-fertilization zebrafish Assay Score for Edema Malformation, Padilla Lab (AID 2284406)
Protocol: (§1) CCTE_Padilla_ZF_Phenotype_Score is a whole embryo, multiplexed assay using zebrafish ova exposed for 144 hours post fertilization on a 96-well plate.CCTE_Padilla_ZF_Score.Edema is one of one assay component(s) measured or calculated from the CCTE_Padilla_ZF_Phenotype_Score assay. It is designed to make measurements of zebrafish development as detected with brightfield microscopy of developing zebrafish embryos.Data from the assay component CCTE_Padilla_ZF_Score.Edema was analyzed into 1 assay endpoints. This assay endpoint, CCTE_Padilla_ZF_Score.Edema, was analyzed in the positive analysis fitting direction relative to DMSO as the negative control and baseline of activity. Using a type of viability reporter, gain-of-signal activity can be used to understand changes in developmentals as they relate to the whole embryo. To generalize the intended target to other relatable targets, this assay endpoint is annotated to the zebrafish development intended target family, where the subfamily is embryonic edema.
(§2) Zebrafish husbandry: Wild type adult zebrafish (Danio rerio; undefined outbred stock obtained from Aquatic Research Organisms, Hampton, NH, 03842) were housed in an AAALAC-approved animal facility at 28C with a 14:10 h light: dark cycle (lights on at 08:30 h). Adult fish (2-3 females per male; density = 15-20 adults per tank) were kept in one of several 9-liter (L) flow-through colony tanks (Aquaneering Inc., San Diego, CA). All adults in a colony tank were placed in a 2 L (static) breeding tank (Aquatic Habitats, Apopka, FL) one hour prior to light onset. Typically, adults from two to three colony tanks were mated on the same day. Two hours after light onset the adults were returned to the colony tank. All embryos were gathered from each breeder tank, pooled, and placed in a 28C water bath for 2 h, followed by two washes with 0.06% bleach (v/v) in 10% Hanks' Balanced Salt Solution (13.7 mM NaCl 0.54 mM KCl, 25 uM Na2HPO4, 130 uM CaCl2 100 um MgSO4 and 420 um NaHCO3,), hereafter referred to as Hanks' solution, for 5 min in order to remove any residual bacteria or fungi. […]

[5] = CCTE_Padilla_ZF_Score.Spine: CCTE's 144 Hour Post-fertilization zebrafish Assay Score for Spine Malformation, Padilla Lab (AID 2284407)
Protocol: as §1, with “plate.CCTE_Padilla_ZF_Score.Spine” for “plate.CCTE_Padilla_ZF_Score.Edema”, “CCTE_Padilla_ZF_Score.Spine” for “CCTE_Padilla_ZF_Score.Edema”, “CCTE_Padilla_ZF_Score.Spine,” for “CCTE_Padilla_ZF_Score.Edema,”, “body axis morphogenesis.” for “embryonic edema.”
as §2, with “tank.” for “tank. All embryos were gathered from each breeder tank, pooled, and placed in a 28C water bath for 2 h, followed by two washes with 0.06% bleach (v/v) in 10% Hanks' Balanced Salt Solution (13.7 mM NaCl 0.54 mM KCl, 25 uM Na2HPO4, 130 uM CaCl2 100 um MgSO4 and 420 um NaHCO3,), hereafter referred to as Hanks' solution, for 5 min in order to remove any residual bacteria or fungi.”

[6] = CCTE_Padilla_ZF_Score.Swim_bladder: CCTE's 144 Hour Post-fertilization zebrafish Assay Score for Swim Bladder Malformation, Padilla Lab (AID 2284408)
Summary of the method: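 Wild-type zebrafish embryos, one per well in 10% Hanks', dosed at 6–8 hpf, sealed, reared at 26C and rinsed at 5 dpf. Blinded assessors scored uninflated swim bladder by stereomicroscopy at 6 dpf, relative to DMSO.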

[7] = CCTE_Padilla_ZF_Score.Position: CCTE's 144 Hour Post-fertilization zebrafish Assay Score for Position, Padilla Lab (AID 2284409)
Protocol: as §1, with “plate.CCTE_Padilla_ZF_Score.Position” for “plate.CCTE_Padilla_ZF_Score.Edema”, “CCTE_Padilla_ZF_Score.Position” for “CCTE_Padilla_ZF_Score.Edema”, “CCTE_Padilla_ZF_Score.Position,” for “CCTE_Padilla_ZF_Score.Edema,”, “mobility.” for “edema.”
as §2, with “tank.” for “tank. All embryos were gathered from each breeder tank, pooled, and placed in a 28C water bath for 2 h, followed by two washes with 0.06% bleach (v/v) in 10% Hanks' Balanced Salt Solution (13.7 mM NaCl 0.54 mM KCl, 25 uM Na2HPO4, 130 uM CaCl2 100 um MgSO4 and 420 um NaHCO3,), hereafter referred to as Hanks' solution, for 5 min in order to remove any residual bacteria or fungi.”

[8] = CCTE_Padilla_ZF_Score.Living: CCTE's 144 Hour Post-fertilization zebrafish Assay Score for Viability, Padilla Lab (AID 2284410);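 further: larval death at 6 dpf judged by absent heartbeat or coagulation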
Summary of the method: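 Wild-type zebrafish embryos were exposed singly from 6–8 hpf in sealed wells of Hanks' solution at 26C, then rinsed at 5 dpf. At 6 dpf, blinded assessors scored mortality (no heartbeat or coagulation) by stereomicroscopy, fitted against DMSO.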

[9] = CCTE_Padilla_ZF_Score.General: CCTE's 144 Hour Post-fertilization zebrafish Assay Score for General Malformation, Padilla Lab (AID 2284411)
Summary of the method: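 Wild-type zebrafish embryos were plated singly at 6-8 hpf in 10% Hanks' and exposed in sealed wells at 26C until rinsed on 5 dpf. At 6 dpf two blinded assessors scored mortality, hatching and malformations by stereomicroscopy; gain-of-signal versus DMSO.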

[10] = CCTE_Padilla_ZF_Score.Tail: CCTE's 144 Hour Post-fertilization zebrafish Assay Score for Tail Malformation, Padilla Lab (AID 2284414)
Protocol: as §1, with “plate.CCTE_Padilla_ZF_Score.Tail” for “plate.CCTE_Padilla_ZF_Score.Edema”, “CCTE_Padilla_ZF_Score.Tail” for “CCTE_Padilla_ZF_Score.Edema”, “CCTE_Padilla_ZF_Score.Tail,” for “CCTE_Padilla_ZF_Score.Edema,”, “lower trunk morphogenesis.” for “embryonic edema.”
as §2, with “tank.” for “tank. All embryos were gathered from each breeder tank, pooled, and placed in a 28C water bath for 2 h, followed by two washes with 0.06% bleach (v/v) in 10% Hanks' Balanced Salt Solution (13.7 mM NaCl 0.54 mM KCl, 25 uM Na2HPO4, 130 uM CaCl2 100 um MgSO4 and 420 um NaHCO3,), hereafter referred to as Hanks' solution, for 5 min in order to remove any residual bacteria or fungi.”

O=C(O)C(F)(F)C(F)(F)C(F)(F)C(F)(F)C(F)(F)C(F)(F)F
outcome [1]: inactive
outcome [2]: inactive
outcome [3]: inactive
outcome [4]: inactive
outcome [5]: inactive
outcome [6]: inactive
outcome [7]: inactive
outcome [8]: inactive
outcome [9]: inactive
outcome [10]: inactive

Nc1cccc2ccccc12
outcome [9]: inactive

Nc1ncc([N+](=O)[O-])s1
outcome [9]: inactive

CCOP(=S)(OCC)SCCS(=O)(=O)CC
outcome [9]: inactive

CCOP(=S)(OCC)Oc1ccc(S(C)=O)cc1 (configuration not stated)
outcome [9]: inactive

O=C(O)C(F)(F)C(F)(F)C(F)(F)C(F)(F)C(F)(F)C(F)(F)C(F)(F)C(F)(F)C(F)(F)C(F)(F)F
outcome [1]: inactive
AC50 [2]: 66500 nM (active)
AC50 [3]: 2410 nM (active)
AC50 [4]: 2400 nM (active)
outcome [5]: inactive
AC50 [6]: 2410 nM (active)
outcome [7]: inactive
AC50 [8]: 50700 nM (active)
AC50 [9]: 2510 nM (active)
outcome [10]: inactive

BrCCBr
outcome [9]: inactive

CC(C)CCCCCCOC(=O)c1ccccc1C(=O)OCCCCCCC(C)C
outcome [9]: inactive

NC(=S)Nc1ccccc1
outcome [9]: inactive

CC(=O)C(Cl)C(=O)N(C)C (configuration not stated)
outcome [9]: inactive

COc1cc(OC)nc(NC(=O)NS(=O)(=O)c2ncccc2C(=O)N(C)C)n1
outcome [9]: inactive

O=C(O)CCC(F)(C(F)(F)F)C(F)(F)F
outcome [3]: inactive
outcome [4]: inactive
outcome [5]: inactive
outcome [6]: inactive
outcome [7]: inactive
outcome [8]: inactive
outcome [9]: inactive
outcome [10]: inactive

From PubChem BioAssay (EPA / NIEHS)
